We go through 64 compounds from the antibiotic and cytotoxicity screens of Wong et al. (2023).

In all, about 39,000 compounds went through this assay and about 3,300 (8.5%) were called active. The list comes from a sample in which actives are over-represented; it also holds similar structures and randomly drawn compounds.

The test system of the test is HepG2. The test is described as follows: cytotoxicity call (relative viability < 0.9). Conditions: 10 µM.
As for `CC(C)NC(=O)Nc1ccc2c(c1)CC(=O)N([C@@H](C)CO)C[C@H](C)[C@@H](CN(C)S(=O)(=O)c1ccc(F)cc1)O2`, the cytotoxicity call is “inactive”.
The same measure for `C[C@@H]1CCCCO[C@@H](CN(C)Cc2ccc(C(F)(F)F)cc2)[C@H](C)CN([C@@H](C)CO)C(=O)c2cc(NC(=O)Cc3ccccc3)ccc2O1`: “inactive”; for `Cc1ccc(S(=O)(=O)Nc2ccc3c(c2)C(=O)N([C@H](C)CO)C[C@H](C)[C@@H](CN(C)C(=O)NC2CCCCC2)OCCCC[C@@H](C)O3)cc1`: “inactive”.
In the case of `C[C@H](CO)N1C[C@H](C)[C@@H](CN(C)S(=O)(=O)c2cn(C)cn2)Oc2c(NC(=O)Cc3ccccc3)cccc2C1=O`, the cytotoxicity call is “inactive”.
Next, `CC(C)(C)[S@@](=O)N1Cc2cc(C(=O)N3CCCCC3)nc(-c3cccc(-c4ccc(F)cc4)c3)c2[C@H]1CCO`: “inactive”; `CCNC(=O)C=Cc1cccc(Br)c1`: “active”; `COc1ccc(S(=O)(=O)N(C)C[C@@H]2OCCCC[C@@H](C)Oc3ccc(NC(=O)Nc4ccc(C(F)(F)F)cc4)cc3C(=O)N([C@H](C)CO)C[C@@H]2C)cc1`: “inactive”.
On to `COc1cc(Nc2ncc(F)c(Nc3ccc4c(n3)N(COP(=O)(O)O)C(=O)C(C)(C)O4)n2)cc(OC)c1OC`, for which the cytotoxicity call was “active”.
Next, `COc1ccc2c3c(n(c2c1)C)[C@@H](CO)N(CC1CCOCC1)C[C@]13CN(C1)C(=O)c1cccc(c1)F`: “inactive”; `CC(C)(C)OC(=O)C[C@H]1C/C=C/CC[C@H](Cc2ccc(F)cc2)C(=O)O[C@H](c2ccccc2)CNC1=O`: “inactive”.
Regarding `c1ccc(Nc2nc3c(ccc4ccccc43)s2)cc1`, the cytotoxicity call is “active”.
The same measure for `COc1ccc(-c2coc3cc(O)ccc3c2=O)c(O)c1O`: “inactive”; for `Clc1ccc2c(c1)[C@H]1C=CC[C@@H]1[C@@H](c1ccccc1)N2`: “inactive”.
Next, `C[C@@H]1CCCCO[C@@H](CN(C)Cc2ccc(Cl)c(Cl)c2)[C@H](C)CN([C@@H](C)CO)C(=O)c2cc(NC(=O)C3CCCCC3)ccc2O1`: “inactive”; `CCC(c1ccc(O)cc1)C(CC)c1ccc(O)cc1` (centres undefined): “inactive”.
Take `C[C@H](CO)N1C[C@H](C)[C@@H](CN(C)C(=O)Cc2cccnc2)Oc2cc(C#CC3(O)CCCC3)ccc2S1(=O)=O`: the cytotoxicity call was “inactive”.
The same measure for `C[C@@H]1CN([C@H](C)CO)C(=O)Cc2cc(NC(=O)C3CCCCC3)ccc2O[C@H]1CN(C)Cc1ccc(Oc2ccccc2)cc1`: “inactive”; for `C[C@H](CO)N1C[C@H](C)[C@@H](CN(C)Cc2ccc(Cl)c(Cl)c2)OCCCC[C@H](C)Oc2ccc(NC(=O)Nc3ccc4c(c3)OCO4)cc2C1=O`: “inactive”; for `COCC#Cc1ccc2c(c1)O[C@H](CN(C)S(=O)(=O)c1cccc(OC)c1)[C@H](C)CN([C@H](C)CO)S2(=O)=O`: “inactive”.
Turning to `C[C@@H]1CN([C@H](C)CO)C(=O)c2cc(C#CC3CCCCC3)cnc2O[C@H]1CN(C)C(=O)c1ccncc1`, the cytotoxicity call is “inactive”.
Next, `CN1C(=O)c2cc(NC(=O)c3ccc(F)cc3)ccc2OC[C@@H]2O[C@H](CC(=O)N3CCOCC3)CC[C@@H]21`: “inactive”.
The same measure for `C[C@@H]1CN([C@@H](C)CO)C(=O)c2cc(NC(=O)Nc3ccc4c(c3)OCO4)ccc2O[C@H]1CN(C)C(=O)Nc1ccc(C(F)(F)F)cc1`: “inactive”; for `C[N+](C)(C)CCCC[C@@H]1NC(=O)[C@H]2C[C@@H](C(=O)NCCCCCCN)[C@@H](c3ccc(O)cc3)N2C1=O`: “inactive”; for `C[C@H](CO)N1C[C@H](C)[C@H](CN(C)Cc2ccc(C(F)(F)F)cc2)Oc2c(NC(=O)c3ccc(-c4nccs4)cc3)cccc2C1=O`: “inactive”.
The same measure for `C[C@@H]1CN([C@@H](C)CO)C(=O)c2cc(NC(=O)Cc3ccccc3)ccc2O[C@H]1CN(C)Cc1ccc(Oc2ccccc2)cc1`: “inactive”; for `C[C@H](CO)N1C[C@H](C)[C@@H](CN(C)Cc2ccc(Oc3ccccc3)cc2)Oc2ccc(NC(=O)Nc3ccccc3)cc2CC1=O`: “inactive”; for `O=C1N[C@@H](c2ccccc2)COCc2cn(nn2)CC[C@@H](Cc2ccc(C(F)(F)F)cc2)C(=O)N[C@@H](c2ccccc2)COCc2cn(nn2)CC[C@H]1Cc1ccc(C(F)(F)F)cc1`: “inactive”.
`Cc1noc(C)c1S(=O)(=O)Nc1ccc2c(c1)C(=O)N([C@@H](C)CO)C[C@H](C)[C@H](CN(C)C(=O)NC1CCCCC1)O2`: the cytotoxicity call is “inactive”.
Next, `C[C@H](CO)N1C[C@H](C)[C@H](CN(C)Cc2ccc(-c3ccccc3)cc2)Oc2ccc(NS(=O)(=O)c3ccc(F)cc3)cc2CC1=O`: “active”; `C[C@@H]1CN([C@@H](C)CO)C(=O)c2cccc(NC(=O)Nc3ccc(C(F)(F)F)cc3)c2O[C@H]1CN(C)C(=O)Nc1cccc2ccccc12`: “active”; `C[C@@H]1CN([C@H](C)CO)S(=O)(=O)c2ccc(C#CC3(O)CCCC3)cc2O[C@H]1CN(C)C(=O)Nc1ccccc1`: “inactive”.
On to `C[C@@H]1CCCCO[C@@H](CN(C)C(=O)Cc2ccccc2)[C@H](C)CN([C@H](C)CO)C(=O)c2cc(NC(=O)Nc3ccc(F)cc3)ccc2O1`, for which the cytotoxicity call was “active”.
Take `C[C@@H]1CN([C@@H](C)CO)C(=O)c2cc(NC(=O)Nc3ccc(F)cc3)ccc2O[C@H]1CN(C)S(C)(=O)=O`: the cytotoxicity call was “inactive”.
Next, `C[C@H](CO)N1C[C@H](C)[C@@H](CN(C)C(=O)Nc2cccc3ccccc23)Oc2ccc(NC(=O)CCC(F)(F)F)cc2CC1=O`: “inactive”.
Regarding `CC(C)NC(=O)Nc1ccc2c(c1)CC(=O)N([C@H](C)CO)C[C@H](C)[C@H](CN(C)C(=O)NC1CCCCC1)O2`, the cytotoxicity call is “inactive”.
Next, `C[C@@H]1CCCCO[C@@H](CN(C)C(=O)C2CCCCC2)[C@@H](C)CN([C@H](C)CO)C(=O)c2cc(NC(=O)Nc3ccc(C(F)(F)F)cc3)ccc2O1`: “inactive”; `C[C@H]1CN([C@@H](C)CO)C(=O)Cc2cc(NC(=O)Nc3ccc(F)cc3)ccc2O[C@H]1CN(C)Cc1ccc(Oc2ccccc2)cc1`: “active”.
On to `CN(C)CCN1CCNCC1`, for which the cytotoxicity call was “inactive”.
The same measure for `C/C=C/c1ccc([C@@H]2[C@H](CO)N(S(=O)(=O)Cc3ccccc3)C23CN(C(=O)C2CCOCC2)C3)cc1`: “inactive”; for `Cc1noc(C)c1NC(=O)Nc1ccc2c(c1)CC(=O)N([C@H](C)CO)C[C@H](C)[C@H](CN(C)CC1CC1)O2`: “inactive”.
For the compound `C[C@@H]1CN([C@H](C)CO)C(=O)c2cc(NC(=O)Cc3ccccc3)ccc2O[C@@H](C)CCCCO[C@H]1CN(C)Cc1ccc(Cl)c(Cl)c1`, the cytotoxicity call was “active”.
Next, `C[C@@H]1CN([C@H](C)CO)S(=O)(=O)c2ccc(C#CCN(C)C)cc2O[C@H]1CN(C)C(=O)CN(C)C`: “inactive”; `C[C@@H]1CN([C@H](C)CO)C(=O)c2cc(NS(=O)(=O)c3ccc(Cl)cc3)ccc2O[C@@H]1CN(C)Cc1ccc(C(=O)Nc2ccccc2N)cc1`: “inactive”.
Next, `COc1ccc(NC(=O)N2CCCCN3[C@H](COCCN(C)C)[C@H](c4ccc(C#Cc5ccccc5)cc4)[C@@H]3C2)cc1`: “active”; `O=C1N[C@H](Cc2c[nH]c3ccccc23)COC(=O)[C@@H](Cc2ccc(F)cc2)CC=CC[C@@H]1CC(=O)N(CCO)Cc1ccccc1`: “inactive”; `Cc1ccc(S(=O)(=O)Nc2cccc3c2O[C@@H](CN(C)Cc2ccc(-c4ccccc4)cc2)[C@@H](C)CN([C@H](C)CO)C3=O)cc1`: “active”.
Turning to `C[C@H](CO)N1C[C@H](C)[C@@H](CN(C)C(=O)C2CCOCC2)Oc2cc(-c3ccc(C(=O)N(C)C)cc3)ccc2S1(=O)=O`, the cytotoxicity call was “inactive”.
Next, `N[C@H]1[C@H](CCCCC(=O)O)SC[C@@H]1N`: “inactive”.
Take `C[C@@H]1CN([C@@H](C)CO)C(=O)c2cc(NC(=O)Nc3ccc(F)cc3)ccc2O[C@@H](C)CCCCO[C@@H]1CN(C)Cc1ccccc1`: the cytotoxicity call was “active”.
Next, `COc1ccc(S(=O)(=O)Nc2ccc3c(c2)CC(=O)N([C@@H](C)CO)C[C@@H](C)[C@H](CN(C)Cc2ccc(-c4ccccc4)cc2)O3)cc1`: “active”.
The same measure for `C=CCC[C@@H](Cc1ccc(F)cc1)C(=O)OC[C@H](Cc1c[nH]c2ccccc12)NC(=O)[C@@H](CC=C)CC(=O)N(CCO)Cc1ccccc1`: “inactive”; for `COc1ccc(S(=O)(=O)N(C)C[C@@H]2Oc3ccc(NC(=O)NC(C)C)cc3CC(=O)N([C@@H](C)CO)C[C@@H]2C)cc1`: “inactive”; for `O=C(C[C@@H]1C[C@H]2c3cc(NC(=O)c4ccc5c(c4)OCO5)ccc3O[C@H]2[C@@H](CO)O1)NCCc1ccccc1`: “inactive”.
The same measure for `C[C@@H]1CCCCO[C@H](CN(C)CC2CC2)[C@H](C)CN([C@@H](C)CO)C(=O)c2cc(NC(=O)Nc3ccc(F)cc3)ccc2O1`: “inactive”; for `COc1cc([C@@H](O)CO)ccc1OS(=O)(=O)O`: “inactive”.
In the case of `COCCOC(=O)N1C(=O)[C@@]2(c3cc(C#CCC(C(=O)OC)C(=O)OC)ccc31)[C@H](C(=O)Nc1nc3ccccc3s1)[C@H]1C(=O)O[C@H](c3ccccc3)[C@H](c3ccccc3)N1[C@@H]2c1ccccc1OCCO`, the cytotoxicity call is “inactive”.
Next, `C[C@@H]1CCCCO[C@@H](CN(C)C(=O)Nc2cccc3ccccc23)[C@@H](C)CN([C@@H](C)CO)C(=O)c2cc(N(C)C)ccc2O1`: “inactive”.
The same measure for `COc1ccc(NC(=O)N(C)C[C@@H]2OCCCC[C@H](C)Oc3ccc(NC(=O)C4CCCCC4)cc3C(=O)N([C@@H](C)CO)C[C@@H]2C)cc1`: “inactive”; for `C[C@@H]1CN([C@H](C)CO)C(=O)c2cc(NC(=O)CCN3CCOCC3)ccc2O[C@H]1CN(C)C(=O)Nc1ccc2c(c1)OCO2`: “active”; for `CN1CCN(C(=O)C[C@@H]2CC[C@H]3[C@@H](COC[C@@H](O)CN3S(=O)(=O)c3cccc(Cl)c3)O2)CC1`: “inactive”.
Next, `O=C(C[C@H]1CC[C@@H]2[C@H](COC[C@@H](O)CN2C(=O)C2CC2)O1)NCc1ccncc1`: “inactive”.
For the compound `CCOc1cc2ncc(C#N)c(Nc3ccc(OCc4ccccn4)c(Cl)c3)c2cc1NC(=O)/C=C/CN(C)C`, the cytotoxicity call was “active”.
The same measure for `C[C@H]1CN([C@@H](C)CO)C(=O)Cc2cc(NC(=O)Cc3cn(C)c4ccccc34)ccc2O[C@@H]1CN(C)C`: “inactive”.
The same measure for `COc1ccc(-c2cc(=O)c3c(O)cc(OC)cc3o2)cc1`: “inactive”.
